Data reported in PubChem BioAssay (Tox21).
Results filed as inconclusive are left out. Calls of active or inactive are those of the source. Unless noted, calls come from the whole dose curve; as a rule, active = well fitted curve in the direction sought with a large enough effect in the repeat runs; inconclusive = weak or mixed curves; inactive = no such curve, though single readings can be large; an effect the other way counts as inactive or inconclusive.

Experiments:
[1] = qHTS assay to identify small molecule antagonists of the glucocorticoid receptor (GR) signaling pathway - cell viability counter screen (AID 720693); note: nearly all actives have a fitted effect of over 55% in size
[2] = qHTS assay for identifying genotoxic compounds that show differential cytotoxicity against isogenic chicken DT40 cell lines with known DNA damage response pathways - wild type cell line (AID 743012); note: nearly all actives have a fitted effect of over 60% in size
Summary of the method: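 Viability of DNA repair-proficient chicken DT40 cells was assessed by CellTiter-Glo luminescence following 40 h compound exposure at 37 C/5% CO2.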

[3] = qHTS assay for identifying genotoxic compounds that show differential cytotoxicity against isogenic chicken DT40 cell lines with known DNA damage response pathways - Rev3 mutant cell line (AID 743014); note: nearly all actives have a fitted effect of over 55% in size; note: potency is the fitted concentration of half-maximal effect
[4] = qHTS assay for identifying genotoxic compounds that show differential cytotoxicity against isogenic chicken DT40 cell lines with known DNA damage response pathways - Rad54/Ku70 mutant cell line (AID 743015); note: nearly all actives have a fitted effect of over 60% in size
[5] = qHTS assay to identify small molecule antagonists of the androgen receptor (AR) signaling pathway - cell viability counter screen (AID 743033; note: nearly all actives have a fitted effect of over 45% in size)
[6] = qHTS assay to identify small molecule antagonists of the androgen receptor (AR) signaling pathway using the MDA cell line - cell viability counter screen (AID 743041; note: nearly all actives have a fitted effect of over 45% in size)
Summary of the method: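 qHTS viability read-out; MDA-kb2 AR-luc; R1881-stimulated; 16 h exposure at 37C, 0% CO2; CellTiter-Fluor, 30 min; fluorescence intensity.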

[7] = qHTS assay to identify small molecule antagonists of the thyroid receptor (TR) signaling pathway - cell viability counter screen (AID 743064); note: nearly all actives have a fitted effect of over 50% in size
Summary of the method: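 Rat GH3 pituitary tumor cells stably expressing two TR response elements driving luciferase were plated, rested 4 h, then dosed with library compounds and T3 (1 nM final). After 23.5 h at 37 °C, CellTiter-Fluor was added for 30 min and fluorescence recorded.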

[8] = qHTS assay to identify small molecule antagonists of the thyroid receptor (TR) signaling pathway (AID 743065); note: series mostly up to about 70 µM; nearly all actives have a fitted effect of over 55% in size
Summary of the method: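 GH3.TRE-Luc rat pituitary cells carrying two TR response elements driving luciferase were plated for 4 h, given compound plus 1 nM T3 (final), and incubated 23.5 h at 37 C. ONE-Glo luminescence measured reporter inhibition; CellTiter-Fluor fluorescence tracked cytotoxicity.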

[9] = test system: thyroid hormone receptor (rat, GH3 cells); assay: qHTS assay to identify small molecule agonists of the thyroid receptor (TR) signaling pathway (AID 743066; calls by dose curve)
[10] = molecular target: Estrogen receptor (Homo sapiens) (UniProt P03372); assay: qHTS assay to identify small molecule antagonists of the estrogen receptor alpha (ER-alpha) signaling pathway (AID 743069; active = well fitted curve in the direction sought with a large enough effect in the signal ratio in the repeat runs, not every such curve was filed as active; the % refers to the signal ratio)
Summary of the method: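 Screening used a UAS-driven beta-lactamase reporter integrated into HEK293 cells expressing ER-alpha, stimulated with 17beta-estradiol alongside test compounds over 18 hr at 37C; signal came from LiveBLAzer B/G FRET fluorescence.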

[11] = qHTS assay to identify small molecule antagonists of the estrogen receptor alpha (ER-alpha) signaling pathway - cell viability counter screen (AID 743074; calls by dose curve; note: nearly all actives have a fitted effect of over 45% in size)
[12] = molecular target: Estrogen receptor (Homo sapiens) (UniProt P03372); assay: qHTS assay to identify small molecule agonists of the estrogen receptor alpha (ER-alpha) signaling pathway (AID 743075; calls by dose curve)
[13] = molecular target: Estrogen receptor (Homo sapiens) (UniProt P03372); assay: qHTS assay to identify small molecule agonists of the estrogen receptor alpha (ER-alpha) signaling pathway using the BG1 cell line (AID 743079); note: nearly all actives have a fitted effect of over 20% in size
[14] = qHTS assay to identify small molecule antagonists of the estrogen receptor alpha (ER-alpha) signaling pathway using the BG1 cell line (AID 743080; calls by dose curve;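 note: BG1 cells stimulated with 17beta-estradiol alongside compound; series mostly up to about 70 µM; nearly all actives have a fitted effect of over 25% in size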)
Summary of the method: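 Readout is ONE-Glo luminescence, taken 30 min at room temperature after reagent addition, preceded by a CellTiter-Fluor viability read; BG1-Luc-4E2 cells had received compound and 17beta-estradiol for 21.5 h at 37 C.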

[15] = qHTS assay to identify small molecule antagonists of the estrogen receptor alpha (ER-alpha) signaling pathway using the BG1 cell line - cell viability counter screen (AID 743081);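 note: compound given together with 17beta-estradiol as the ER stimulus; series mostly up to about 70 µM; nearly all actives have a fitted effect of over 45% in size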
Aromatase (Homo sapiens) = Aromatase (Homo sapiens) (UniProt P11511); assay: qHTS assay to identify aromatase inhibitors (AID 743083); note: series mostly up to about 70 µM; nearly all actives have a fitted effect of over 55% in size
[16] = molecular target: Androgen receptor (Homo sapiens) (UniProt P10275); assay: qHTS assay to identify small molecule antagonists of the androgen receptor (AR) signaling pathway (AID 743035; active = well fitted inhibition curve with a large enough effect in the signal ratio in the repeat runs, not every such curve was filed as active; the % refers to the signal ratio)
Summary of the method: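 Reporter HEK293 cells were exposed to compounds and R1881 overnight (16 h, 37C); beta-lactamase activity was then quantified by FRET fluorescence.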

[17] = molecular target: Androgen receptor (Homo sapiens) (UniProt P10275); assay: qHTS assay to identify small molecule agonists of the androgen receptor (AR) signaling pathway (AID 743036; active = well fitted activation curve with a large enough effect in the signal ratio in the repeat runs, with a control signal flat, not every such curve was filed as active; the % refers to the signal ratio)
Summary of the method: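 Quantitative HTS of the Tox21 10K library in HEK293 cells bearing a stably integrated UAS-controlled beta-lactamase reporter. Compound exposure lasted 16 h at 37C. Reporter activity was detected by FRET substrate fluorescence after 2 h at room temperature.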

[18] = molecular target: Androgen receptor (Homo sapiens) (UniProt P10275); assay: qHTS assay to identify small molecule agonists of the androgen receptor (AR) signaling pathway using the MDA cell line (AID 743040; note: nearly all actives have a fitted effect of over 20% in size)
Summary of the method: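 Agonist activity is measured as luciferase luminescence in human MDA-kb2 cells whose MMTV reporter responds to both AR and GR. Compounds in DMSO incubate 16 h at 37C, 0% CO2, and ONE-Glo is read after 30 min.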

[19] = molecular target: Androgen receptor (Homo sapiens) (UniProt P10275); assay: qHTS assay to identify small molecule antagonists of the androgen receptor (AR) signaling pathway using the MDA cell line (AID 743042; note: nearly all actives have a fitted effect of over 55% in size)
Summary of the method: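 MDA-kb2 cells (human breast carcinoma, stably carrying an MMTV-luciferase reporter responsive to AR and GR) were plated at 3,000 cells/well and preincubated 5 hr at 37C, then given compound plus R1881 agonist for 16 h. ONE-Glo luminescence was read.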

Measured: Potency

Chain of Androgen receptor (Homo sapiens) (P10275 whole entry, looked up): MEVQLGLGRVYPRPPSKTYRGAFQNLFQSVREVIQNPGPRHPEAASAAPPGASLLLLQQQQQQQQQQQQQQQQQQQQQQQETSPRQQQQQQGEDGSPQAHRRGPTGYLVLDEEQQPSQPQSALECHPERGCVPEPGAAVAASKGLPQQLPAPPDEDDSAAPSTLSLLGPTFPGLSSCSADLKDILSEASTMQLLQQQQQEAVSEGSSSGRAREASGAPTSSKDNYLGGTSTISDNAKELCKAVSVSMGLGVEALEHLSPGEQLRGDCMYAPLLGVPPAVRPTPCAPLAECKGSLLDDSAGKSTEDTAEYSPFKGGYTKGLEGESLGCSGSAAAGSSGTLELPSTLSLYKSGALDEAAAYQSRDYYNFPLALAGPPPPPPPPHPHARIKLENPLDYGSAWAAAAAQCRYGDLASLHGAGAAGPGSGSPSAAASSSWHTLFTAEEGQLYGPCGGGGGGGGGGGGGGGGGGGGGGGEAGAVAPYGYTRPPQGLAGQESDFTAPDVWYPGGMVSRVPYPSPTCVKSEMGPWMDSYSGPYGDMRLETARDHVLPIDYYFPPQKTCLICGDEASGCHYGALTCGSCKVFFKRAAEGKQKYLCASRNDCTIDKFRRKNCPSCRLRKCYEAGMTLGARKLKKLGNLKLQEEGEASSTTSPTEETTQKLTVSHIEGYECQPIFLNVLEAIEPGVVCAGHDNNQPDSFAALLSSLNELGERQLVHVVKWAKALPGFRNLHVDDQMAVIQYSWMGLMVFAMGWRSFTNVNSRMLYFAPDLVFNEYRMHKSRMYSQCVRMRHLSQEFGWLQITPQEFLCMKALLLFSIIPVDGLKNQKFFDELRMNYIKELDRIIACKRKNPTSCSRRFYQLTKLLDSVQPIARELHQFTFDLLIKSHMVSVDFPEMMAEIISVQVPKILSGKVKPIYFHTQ
Chain of Estrogen receptor (Homo sapiens) (P03372 whole entry, looked up): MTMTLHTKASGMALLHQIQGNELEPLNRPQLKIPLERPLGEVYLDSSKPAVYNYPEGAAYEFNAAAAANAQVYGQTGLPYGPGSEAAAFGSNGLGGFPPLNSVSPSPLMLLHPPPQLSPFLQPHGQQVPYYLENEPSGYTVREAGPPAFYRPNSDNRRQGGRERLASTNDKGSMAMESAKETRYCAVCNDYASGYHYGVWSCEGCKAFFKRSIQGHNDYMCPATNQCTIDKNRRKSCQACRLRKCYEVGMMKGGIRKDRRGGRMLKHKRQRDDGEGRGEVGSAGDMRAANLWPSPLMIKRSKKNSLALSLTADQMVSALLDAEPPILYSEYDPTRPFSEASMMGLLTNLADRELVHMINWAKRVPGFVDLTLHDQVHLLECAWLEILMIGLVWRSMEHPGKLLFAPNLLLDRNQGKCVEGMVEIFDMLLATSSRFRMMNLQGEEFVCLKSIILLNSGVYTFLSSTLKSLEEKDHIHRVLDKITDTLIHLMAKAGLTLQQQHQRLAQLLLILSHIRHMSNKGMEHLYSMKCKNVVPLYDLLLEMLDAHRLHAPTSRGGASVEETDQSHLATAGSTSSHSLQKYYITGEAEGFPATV
Chain of Aromatase (Homo sapiens) (P11511 whole entry, looked up): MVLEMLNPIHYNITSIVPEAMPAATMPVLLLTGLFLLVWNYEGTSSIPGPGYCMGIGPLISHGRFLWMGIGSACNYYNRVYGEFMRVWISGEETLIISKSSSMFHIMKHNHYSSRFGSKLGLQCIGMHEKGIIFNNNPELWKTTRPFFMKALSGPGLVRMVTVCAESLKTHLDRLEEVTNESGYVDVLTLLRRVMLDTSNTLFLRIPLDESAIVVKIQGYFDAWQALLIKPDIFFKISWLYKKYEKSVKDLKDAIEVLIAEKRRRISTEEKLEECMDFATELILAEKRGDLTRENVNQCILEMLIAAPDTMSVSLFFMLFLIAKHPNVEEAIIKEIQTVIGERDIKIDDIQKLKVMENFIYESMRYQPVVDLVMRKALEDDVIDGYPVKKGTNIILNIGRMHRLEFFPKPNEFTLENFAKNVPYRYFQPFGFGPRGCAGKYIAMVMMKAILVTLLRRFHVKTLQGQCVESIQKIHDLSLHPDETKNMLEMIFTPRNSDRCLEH

Nc1cc(=O)[nH]c(N)n1
not listed: [16] | [17] | [18] | [19]
inactive: all other assays above

Cn1cc(S(C)=O)c(=O)c2ccc(F)cc21 (stereo not given)
not listed: [11] | [15] | [16] | [17] | [18] | [19]
inactive: all other assays above

CC(=O)OCC(CCn1cnc2cnc(N)nc21)COC(C)=O
not listed: [14]
inactive: all other assays above

CCCc1cc(C(N)=S)ccn1
not listed: [16] | [17] | [18] | [19]
inactive: all other assays above

N=C(N)c1ccc2cc(OC(=O)c3ccc(N=C(N)N)cc3)ccc2c1
not listed: [16]
inactive: all other assays above

CC(C)(O)C(=O)c1ccccc1
not listed: [7]
inactive: all other assays above

O=C(O)c1ccccc1OP(=O)(O)O
not listed: [14] | [16] | [17] | [18] | [19]
inactive: all other assays above

Cc1c(O)cccc1O
not listed: [10] | [16] | [17] | [18] | [19]
inactive: all other assays above

CC(C)(CC(=O)O)C(=O)O
not listed: [7] | [14]
inactive: all other assays above

CC1=CC(C)C(C=O)CC1 (stereo not given)
not listed: [11] | [13] | [16] | [17] | [18] | [19]
inactive: all other assays above

COc1ccccc1OCC(O)CN1CCN(CC(=O)Nc2c(C)cccc2C)CC1 (stereo not given)
not listed: [16] | [17] | [18] | [19]
inactive: all other assays above

CO[Si](CCCOCC1CO1)(OC)OC (stereo not given)
active: [3] 38.6 µM
not listed: [14] | [16] | [17] | [18] | [19]
inactive: all other assays above

NS(=O)(=O)c1ccccc1Cl
not listed: [10] | [12] | [13] | [14] | [16] | [17] | [18] | [19]
inactive: all other assays above

CC(=O)c1ccccc1O
not listed: [11] | [16] | [17] | [18] | [19]
inactive: all other assays above

Nc1ccc(S(=O)(=O)Nc2ccnn2-c2ccccc2)cc1
not listed: [16] | [17] | [18] | [19]
inactive: all other assays above

CC(C)c1cc2c(cc1S(=O)(=O)O)[C@@]1(C)CCC[C@@](C)(C(=O)O)[C@@H]1CC2
not listed: [16] | [17] | [18] | [19]
inactive: all other assays above
